Data as given in PubChem BioAssay (Tox21).
Where “and” joins values, the source holds several entries; their conditions need not be identical. Identical values can stand only once. Inconclusive results are not listed. Calls of active or inactive are those of the source. Unless noted, calls come from the whole dose curve.

How the values were obtained:
[1] = Nuclear factor erythroid 2-related factor 2/antioxidant responsive element (Nrf2/ARE) small molecule agonists: qHTS cell viability counter screen in human keratinocytes (AID 1919968; active = well fitted curve in the direction sought with a large enough effect in the repeat runs; an effect the other way counts as inactive or inconclusive; note: nearly all actives have a fitted effect of over 55% in size)
Procedure, shortened: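 Stably transfected HaCaT (KeratinoSens), 1,500/well. Test agents in DMSO were applied for 23 h, 37 C/5% CO2. CellTiter-Fluor was incubated 1 h before the fluorescence read.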

[2] = Nuclear factor erythroid 2-related factor 2/antioxidant responsive element (Nrf2/ARE) small molecule agonists: luciferase reporter gene qHTS assay in human keratinocytes (AID 1919969); note: nearly all actives have a fitted effect of over 35% in size; note: potency is the fitted concentration of half-maximal effect
[3] = biological target: Gonadotropin-releasing hormone receptor (Homo sapiens) (UniProt P30968); experiment: Human gonadotropin-releasing hormone receptor (GnRHR) small molecule agonists, calcium flux assay in GnRHR-HEK293 cells (AID 1920063); note: nearly all actives have a fitted effect of over 35% in size
Procedure, shortened: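 Stable human GnRHR HEK293 line. 18 h plating, then calcium dye for 1 h at 37 C. Agonist-mode compound addition from DMSO stocks; fluorescence monitored 3 min.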

[4] = biological target: KiSS-1 receptor (Homo sapiens) (UniProt Q969F8); experiment: Human kisspeptin (KISS1R) small molecule agonists, calcium flux assay in KISS1R-HEK293 cells (AID 1920064; active = well fitted curve in the direction sought with a large enough effect in the repeat runs; an effect the other way counts as inactive or inconclusive)
Procedure, shortened: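 After overnight (18 h) culture at 37 C/5% CO2, human KISS1R-HEK293 cells received calcium dye for 1 h, then test compound; emission at 540 nm (excitation 480 nm) was tracked for 3 min.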

[5] = G protein-coupled receptor (GPCR) small molecule agonists, calcium flux assay: HEK293 wild type cell line counter screen (AID 1920065)
Procedure, shortened: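 Following 18 h incubation at 37 C/5% CO2, plates got calcium dye for 1 h; compounds, ATP or DMSO were then pinned in and fluorescence followed kinetically (480/540 nm).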

[6] = p53 small molecule agonists, cell-based qHTS assay with human liver microsomes (AID 1963577)
Procedure, shortened: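 p53RE-bla reporter cells were pre-incubated 5 h at 37 C, then treated with compounds plus human liver microsomes (0.5 mg/mL final) and NADPH (0.5 mg/mL final) for 16 h at 37 C. Beta-lactamase activity was read by LiveBLAzer fluorescence after 2 h at room temperature.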

[7] = p53 small molecule agonists, cell-based qHTS assay with rat liver microsomes (AID 1963578)
Procedure, shortened: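 p53RE-bla cells were exposed to compounds together with rat liver microsomes (0.5 mg/mL final) and NADPH (0.5 mg/mL final) for 16 h at 37 C, then read by LiveBLAzer beta-lactamase fluorescence after 2 h at room temperature.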

[8] = p53 small molecule agonists, cell-based qHTS assay with human liver microsomes: qHTS cell viability counter screen (AID 1963579); note: nearly all actives have a fitted effect of over 45% in size
Procedure, shortened: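 p53RE-bla cells (4,000/well) were pre-incubated 5 h at 37 C, then given compounds in DMSO plus human liver microsomes (0.5 mg/mL final) and NADPH (0.5 mg/mL final) for 16 h at 37 C. Viability was read by CellTiter-Glo luminescence.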

[9] = p53 small molecule agonists, cell-based qHTS assay with rat liver microsomes: qHTS cell viability counter screen (AID 1963580); note: nearly all actives have a fitted effect of over 45% in size
Procedure, shortened: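 After the beta-lactamase ratio was read, CellTiter-Glo was added to the same wells and luminescence measured at 30 min; cells had been treated 16 h at 37 C with compounds, rat liver microsomes and NADPH (0.5 mg/mL final each).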

[10] = p53 small molecule agonists, cell-based qHTS assay: qHTS cell viability counter screen (AID 1963581); note: nearly all actives have a fitted effect of over 45% in size
Procedure, shortened: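 qHTS counter screen: 16 h compound exposure at 37 C of p53RE-bla HCT-116 cells (4,000 per well, seeded 5 h prior), cell viability by ATP luminescence.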

[11] = p53 small molecule agonists, cell-based qHTS assay (AID 1963582; active = well fitted activation curve with a large enough effect in the signal ratio in the repeat runs, not every such curve was filed as active; the % refers to the signal ratio)
Procedure, shortened: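 Measured: fluorescence from cleaved LiveBLAzer substrate. System: p53RE-bla cells, 16 h compound treatment at 37 C, 2 h substrate step at room temperature.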

[12] = biological target: 5-hydroxytryptamine receptor 2A (Homo sapiens) (UniProt P28223); experiment: 5-hydroxytryptamine receptor 2A (HTR2A) small molecule antagonists, cell-based qHTS assay (AID 1963586); note: nearly all actives have a fitted effect of over 45% in size
Procedure, shortened: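 CHO cells stably expressing human HTR2A were plated for 18 h at 37 C, then loaded with calcium dye for 1 h. Compounds were preincubated 5 min at room temperature before DOI (4 nM solution) was added. Kinetic fluorescence was read for 3 min.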

[13] = biological target: 5-hydroxytryptamine receptor 2A (Homo sapiens) (UniProt P28223); experiment: 5-hydroxytryptamine receptor 2A (HTR2A) small molecule agonists, cell-based qHTS assay (AID 1963587); note: nearly all actives have a fitted effect of over 30% in size
Procedure, shortened: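 CHO cells stably expressing human HTR2A, plated 18 h, loaded with calcium dye 1 h at 37 C. Agonist mode: compounds added and intracellular calcium fluorescence recorded kinetically for 2 min at 1 sec intervals.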

[14] = biological target: Muscarinic acetylcholine receptor M1 (Homo sapiens) (UniProt P11229); experiment: Cholinergic receptor muscarinic 1 (CHRM1) small molecule antagonists, cell-based qHTS assay (AID 1963588); note: nearly all actives have a fitted effect of over 40% in size
Procedure, shortened: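 Compounds were tested at 15 concentrations in three independent runs. Dye-loaded CHRM1-CHO cells were exposed 5 min at room temperature before stimulation by acetylcholine added at 50nM. Intracellular calcium was read kinetically on FDSS for 3 min.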

[15] = biological target: Muscarinic acetylcholine receptor M1 (Homo sapiens) (UniProt P11229); experiment: Cholinergic receptor muscarinic 1 (CHRM1) small molecule agonists, cell-based qHTS assay (AID 1963589); note: nearly all actives have a fitted effect of over 35% in size
Procedure, shortened: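 Kinetic fluorescence (1 s intervals) of calcium-sensitive dye in human M1 CHO cells after compound addition; cells pre-incubated 18 h at 37 C/5% CO2 and dye-loaded 1 h.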

[16] = cAMP Responsive Elements (CRE) small molecule agonists, cell-based qHTS assay (AID 1963590)
Procedure, shortened: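 Test agents in DMSO were incubated 3 h at 37 C/5% CO2 with CRE-bla HEK 293T cells seeded 18 h earlier; LiveBLAzer B/G FRET substrate was added and read after 2 h at room temperature.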

[17] = cAMP Responsive Elements (CRE) small molecule antagonists, cell-based qHTS assay (AID 1963591; active = well fitted inhibition curve with a large enough effect in the signal ratio in the repeat runs, not every such curve was filed as active; the % refers to the signal ratio)
Procedure, shortened: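 Reporter line CRE-bla HEK 293T in dialyzed-FBS DMEM; cells preincubated 18 h, treated 3 h with compound plus NKH477 (0.25 uM final); LiveBLAzer FRET, 2 h RT.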

[18] = biological target: Beta-2 adrenergic receptor (Homo sapiens) (UniProt P07550); experiment: Adrenergic beta2 receptor (ADRB2) small molecule antagonists, cell-based qHTS assay (AID 1963592); note: series mostly up to about 92 µM; nearly all actives have a fitted effect of over 50% in size
Procedure, shortened: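 Assay format: CHO-ADRB2 cells, 18-20hr seeding at 37C/5% CO2, then compound plus 1nM isoproterenol agonist mix for 0.5hr RT. Homogeneous time-resolved fluorescence cAMP detection after 1hr, expressed as 665/615 nm ratio.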

[19] = biological target: D(2) dopamine receptor (Homo sapiens) (UniProt P14416); experiment: Dopamine D2 receptor (DRD2) small molecule agonists, cell-based qHTS assay (AID 1963594); note: nearly all actives have a fitted effect of over 35% in size
Procedure, shortened: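 HEK293 cells stably expressing human DRD2, pre-treated with PDE inhibitor Ro20-1724 (0.1 mM final) and compound 10 min at room temperature, then stimulated with NKH477 (200nM […]) for 30 min. cAMP read by HTRF (665/620 nm).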

[20] = biological target: D(2) dopamine receptor (Homo sapiens) (UniProt P14416); experiment: Dopamine D2 receptor (DRD2) small molecule antagonists, cell-based qHTS assay (AID 1963595; active = well fitted inhibition curve with a large enough effect in the signal ratio in the repeat runs, with a control signal flat; the % refers to the signal ratio)
Procedure, shortened: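 HEK293 cells stably expressing DRD2, preincubated with 0.1 mM Ro20-1724 and compounds 10 min, were stimulated with 200 nM NKH477 plus 12 nM quinpirole for 30 min at room temperature; cAMP measured by HTRF (665/620 nm).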

Measured: Potency

Chain of KiSS-1 receptor (Homo sapiens) (Q969F8 whole entry, looked up): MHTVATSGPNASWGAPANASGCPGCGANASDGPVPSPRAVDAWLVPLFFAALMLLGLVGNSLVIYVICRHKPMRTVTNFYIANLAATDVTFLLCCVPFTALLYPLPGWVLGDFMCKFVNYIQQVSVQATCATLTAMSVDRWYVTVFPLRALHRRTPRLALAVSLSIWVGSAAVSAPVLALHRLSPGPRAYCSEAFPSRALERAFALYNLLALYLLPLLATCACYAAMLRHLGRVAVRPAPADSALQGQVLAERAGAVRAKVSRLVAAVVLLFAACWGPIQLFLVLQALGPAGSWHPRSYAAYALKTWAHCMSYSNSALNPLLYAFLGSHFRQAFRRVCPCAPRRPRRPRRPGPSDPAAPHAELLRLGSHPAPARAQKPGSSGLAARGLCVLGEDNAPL
Chain of Gonadotropin-releasing hormone receptor (Homo sapiens) (P30968 whole entry, looked up): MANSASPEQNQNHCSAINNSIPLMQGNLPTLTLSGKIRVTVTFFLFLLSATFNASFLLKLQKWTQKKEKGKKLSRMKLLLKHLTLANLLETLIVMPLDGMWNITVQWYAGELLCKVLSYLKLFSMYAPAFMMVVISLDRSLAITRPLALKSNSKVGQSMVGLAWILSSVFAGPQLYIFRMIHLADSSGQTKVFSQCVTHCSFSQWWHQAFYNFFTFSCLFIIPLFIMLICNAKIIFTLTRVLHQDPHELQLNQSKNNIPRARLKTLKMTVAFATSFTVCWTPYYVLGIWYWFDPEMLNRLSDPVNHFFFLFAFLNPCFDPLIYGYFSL
Chain of Beta-2 adrenergic receptor (Homo sapiens) (P07550 whole entry, looked up): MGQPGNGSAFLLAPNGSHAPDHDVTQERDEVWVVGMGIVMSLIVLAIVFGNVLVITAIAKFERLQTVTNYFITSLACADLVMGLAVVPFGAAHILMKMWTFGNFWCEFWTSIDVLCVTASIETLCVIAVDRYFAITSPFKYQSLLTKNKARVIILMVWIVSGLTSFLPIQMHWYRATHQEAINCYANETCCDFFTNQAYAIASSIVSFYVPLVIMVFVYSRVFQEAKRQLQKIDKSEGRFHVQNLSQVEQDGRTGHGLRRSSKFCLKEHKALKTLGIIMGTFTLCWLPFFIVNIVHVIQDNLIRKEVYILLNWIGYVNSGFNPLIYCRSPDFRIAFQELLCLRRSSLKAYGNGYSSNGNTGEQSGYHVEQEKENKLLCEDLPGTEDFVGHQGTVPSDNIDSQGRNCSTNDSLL
Chain of 5-hydroxytryptamine receptor 2A (Homo sapiens) (P28223 whole entry, looked up): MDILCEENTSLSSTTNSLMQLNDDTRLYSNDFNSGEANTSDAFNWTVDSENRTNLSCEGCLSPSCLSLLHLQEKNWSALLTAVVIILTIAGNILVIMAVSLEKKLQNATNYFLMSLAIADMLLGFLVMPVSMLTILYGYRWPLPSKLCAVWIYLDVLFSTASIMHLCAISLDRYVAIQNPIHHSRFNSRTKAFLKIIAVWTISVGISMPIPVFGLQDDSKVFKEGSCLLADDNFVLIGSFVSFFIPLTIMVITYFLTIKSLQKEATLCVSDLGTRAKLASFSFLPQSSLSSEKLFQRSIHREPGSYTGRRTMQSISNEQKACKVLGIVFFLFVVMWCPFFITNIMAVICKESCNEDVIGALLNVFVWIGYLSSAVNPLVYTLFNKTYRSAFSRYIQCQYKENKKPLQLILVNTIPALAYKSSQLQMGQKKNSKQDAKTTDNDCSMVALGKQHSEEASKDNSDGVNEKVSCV
Chain of Muscarinic acetylcholine receptor M1 (Homo sapiens) (P11229 whole entry, looked up): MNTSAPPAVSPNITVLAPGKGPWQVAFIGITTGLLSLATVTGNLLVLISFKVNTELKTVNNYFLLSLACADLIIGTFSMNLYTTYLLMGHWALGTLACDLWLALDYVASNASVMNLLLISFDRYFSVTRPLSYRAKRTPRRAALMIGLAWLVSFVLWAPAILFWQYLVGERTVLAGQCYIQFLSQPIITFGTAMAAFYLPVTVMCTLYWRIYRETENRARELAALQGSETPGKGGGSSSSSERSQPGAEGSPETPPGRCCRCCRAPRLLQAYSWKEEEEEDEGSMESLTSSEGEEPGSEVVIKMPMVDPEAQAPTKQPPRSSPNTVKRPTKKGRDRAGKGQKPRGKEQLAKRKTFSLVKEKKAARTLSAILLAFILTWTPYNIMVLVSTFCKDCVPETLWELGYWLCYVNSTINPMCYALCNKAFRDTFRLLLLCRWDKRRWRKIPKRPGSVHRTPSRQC
Chain of D(2) dopamine receptor (Homo sapiens) (P14416 whole entry, looked up): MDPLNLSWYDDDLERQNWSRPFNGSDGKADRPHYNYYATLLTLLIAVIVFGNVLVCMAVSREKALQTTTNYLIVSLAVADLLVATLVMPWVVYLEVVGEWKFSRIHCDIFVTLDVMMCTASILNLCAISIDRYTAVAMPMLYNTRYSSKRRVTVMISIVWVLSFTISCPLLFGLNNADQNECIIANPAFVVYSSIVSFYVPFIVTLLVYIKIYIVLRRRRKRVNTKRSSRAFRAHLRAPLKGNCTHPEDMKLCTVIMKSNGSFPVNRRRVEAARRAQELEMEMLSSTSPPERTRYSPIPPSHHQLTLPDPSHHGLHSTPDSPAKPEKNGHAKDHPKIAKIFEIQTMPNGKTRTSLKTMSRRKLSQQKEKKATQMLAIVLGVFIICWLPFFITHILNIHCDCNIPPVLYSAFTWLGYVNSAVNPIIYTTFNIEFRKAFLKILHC

CC(=[OH+])/C=C(/C)[O-].CC(=[OH+])/C=C(\C)[O-].CC(=[OH+])/C=C(\C)[O-].[Fe]
inactive: all assays above

CCOP(=O)(OCC)OCC
inactive: all assays above

O=[N+]([O-])c1cc(Cl)c(Cl)c(Cl)c1
inactive: all assays above

O=C(CCl)c1ccccc1
active: [2] 62 µM and 54.5 µM
inactive: all other assays above

N#CCCO
inactive: all assays above

N#Cc1ccc(O)cc1
inactive: all assays above

CCC12COCN1COC2
inactive: all assays above

C=CCCC#N
inactive: all assays above

Cl[C@H]1OCCO[C@@H]1Cl
inactive: all assays above

CC1(C)C(C=C(Cl)Cl)C1C(=O)OC(C#N)c1ccc(F)c(Oc2ccccc2)c1 (stereo not drawn)
inactive: all assays above

CC(COc1ccc(Oc2ccccc2)cc1)Oc1ccccn1 (stereo not drawn)
active: [2] 17.2 µM
not listed: [19]
inactive: all other assays above

CCC(C)Cl (stereo not drawn)
not listed: [19]
inactive: all other assays above

Nc1cccnc1
inactive: all assays above

FC(F)(F)c1ccc(Cl)cc1
inactive: all assays above
